The panel holds about 83,000 compounds, 20% with a hit somewhere; the sample as a whole holds those more often.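 Plates (96-well) were seeded with cells, treated with compound at one concentration, and incubated for 48 hours before percent growth was determined.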 Unmarked numbers belong to inactive results. The source made the active and inactive calls. Rule for the calls: active = growth percent below 10; inactive = the rest.
What was measured:
Assay in all cases: NCI-60 one-dose screen, 48 h (100 = growth as untreated, 0 = no growth, -100 = all killed)
Conditions in all cases: 10 µM unless noted
SR leukemia = system: SR leukemia
RPMI-8226 leukemia = system: RPMI-8226 leukemia
OVCAR-8 ovarian = system: OVCAR-8 ovarian
OVCAR-5 ovarian = system: OVCAR-5 ovarian
OVCAR-4 ovarian = system: OVCAR-4 ovarian
SK-OV-3 ovarian = system: SK-OV-3 ovarian
IGROV1 ovarian = system: IGROV1 ovarian
OVCAR-3 ovarian = system: OVCAR-3 ovarian
HS 578T breast = system: HS 578T breast
NCI/ADR-RES ovarian = system: NCI/ADR-RES ovarian

Row | Structure (SMILES) | growth (SR leukemia) | growth (RPMI-8226 leukemia) | growth (OVCAR-8 ovarian) | growth (OVCAR-5 ovarian) | growth (OVCAR-4 ovarian) | growth (SK-OV-3 ovarian) | growth (IGROV1 ovarian) | growth (OVCAR-3 ovarian) | growth (HS 578T breast) | growth (NCI/ADR-RES ovarian)
1 | COc1ccc2[nH]cc(C(c3cc(F)cc(F)c3)c3c[nH]c4ccc(OC)cc34)c2c1 | 46.8% | 57.5% | 87.2% | 85% | 93.9% | 94.8% | -7.1% (active) | 89.9% | 67.2% | 72.9%
2 | CN1CCN(Cc2ccc(NC(=O)c3cncc(C#Cc4cnc(N)c5ccccc45)c3)cc2C(F)(F)F)CC1 | 1.53% (active) | -42.8% (active) | -82.5% (active) | -83.7% (active) | -32.7% (active) | -78.5% (active) | -69.8% (active) | -87.6% (active) | -41.5% (active) | -65.7% (active)
3 | Brc1c2c(c(Br)c3ccccc13)CCCC2 | 99% | 100% | 91% | 104% | 112% | 89.5% | 98.1% | 110% | 95.5% | 107%
4 | CO[C@]12C=C/C(=C(/C(=O)OCc3cccnc3)C(=O)CCCCCCCC[C@@]3(OC)C=C/C(=C(/C(=O)OCc4cccnc4)C(=O)CCCCCCCC1)O3)O2 | -9.1% (active) | -9.22% (active) | 19.9% | -5.24% (active) | 11% | 57.4% | 2.68% (active) | -19.3% (active) | 37% | 36.3%
5 | Cc1c(-n2nnc(-c3nc4ccccc4s3)c2N)c(=O)n(-c2ccccc2)n1C | 103% | 105% | 102% | 92.8% | 105% | 97.8% | 90.5% | 107% | 100% | 92.5%
6 | CCOC(=O)c1cnc2ccccc2c1Cl | 109% | 114% | 99.6% | 98.3% | 84.7% | 101% | 122% | 106% | 92.9% | 105%
7 | COC(=O)[C@H]1CCCN1C[C@@H](O)CN1C(=O)/C(=C\c2cc(OC)c(OC)c(OC)c2)c2ccccc21 | 78% | 91.4% | 92.1% | 123% | 90.6% | 108% | 102% | 105% | 99.6% | 102%
8 | COc1cc(CNC(=O)CCCC/C=C/C(C)C)ccc1OCc1nnc(Nc2ccc([N+](=O)[O-])cc2)o1 | 64.2% | 52.3% | 25% | 101% | 11.3% | 11.8% | 53.5% | 77.3% | 63.2% | 79.6%
9 | O=C(O)c1[nH]c(=O)[nH]c(=O)c1[N+](=O)[O-] | 70.9% | 112% | 101% | 126% | 122% | 116% | 133% | 134% | 106% | 103%
10 | CC(C)(C)[Si](C)(C)O[C@H]1C(=O)C=CN2CC=C[C@@H]12 | 81.8% [100 µM] | 115% [100 µM] | 97% [100 µM] | 94.4% [100 µM] | 110% [100 µM] | 101% [100 µM] | 114% [100 µM] | 103% [100 µM] | 95.3% [100 µM] | 106% [100 µM]
11 | O=C(c1ccc(-c2ccccc2)cc1)c1ccc([N+](=O)[O-])cc1 | 86.8% | 66.1% | 104% | 120% | 105% | -100% (active) | 101% | 104% | 110% | 114%
12 | CCCCN1C(=O)/C(=c2\sc3n(c2=O)C2C(NN=3)N(CC)C(=O)N2CC)c2ccccc21 (stereo not given) | 11% | 4.61% (active) | -12.5% (active) | 25.8% | 37.5% | 24.5% | 2.64% (active) | -31.5% (active) | 6.5% (active) | -9.17% (active)
13 | COCCn1cc(-c2nc(-c3cc4cccnc4n3CCOC)cs2)c2cc(OC)ccc21 | 36.3% | 60.3% | 61.1% | 23.6% | 20% | 73.4% | 30.8% | 4.62% (active) | 58% | 58.3%
14 | Cc1ccc(-c2nc(N3CCNCC3)c3oc(-c4ccccc4)nc3n2)cc1 | -44% (active) | -54.7% (active) | -66.4% (active) | 14.7% | -51.6% (active) | 87.4% | -68% (active) | -89.5% (active) | -7.69% (active) | -23.1% (active)
15 | COc1cccc([C@H]2c3[nH]c4ccccc4c3C[C@H]3C(=O)N(CCCCCCC(=O)NO)CC(=O)N23)c1 | 4.26% (active) | 14.6% | 65.6% | 62.1% | 62% | 77.1% | 64.4% | 64.7% | 59.6% | 91.1%
16 | C#CCOc1cccc(Nc2ncnc3ccc(NC(=O)CCl)cc23)c1 | -42.1% (active) | -50.9% (active) | -4.18% (active) | -70.1% (active) | -33.9% (active) | 20.1% | -57.2% (active) | -74.8% (active) | 24.5% | -1.49% (active)
17 | O=Cc1ccc([N+](=O)[O-])s1 | 63.2% | 94.6% | 87.1% | 93.7% | 98.3% | 109% | 79.8% | 105% | 113% | 95.2%
18 | N#Cc1cccc(NC(=O)c2oc3ccccc3c2-c2cnn(-c3ccccc3)c2)c1 | 3.02% [50 µM] (active) | -16.2% [50 µM] (active) | 76.4% [50 µM] | 83.8% [50 µM] | 89.1% [50 µM] | 78% [50 µM] | 92.6% [50 µM] | 104% [50 µM] | 89.3% [50 µM] | 77.2% [50 µM]
19 | CC(C)CCNC(=O)Cn1cccc(NC(=O)OCc2ccccc2)c1=O | 107% | 92.6% | 104% | 127% | 98.7% | 101% | 112% | 107% | 103% | 93.9%
20 | CN1CCN(c2ccc(C(=O)Nc3cccc(C#Cc4cccc5[nH]nc(N)c45)c3)cc2C(F)(F)F)CC1 | -17.7% (active) | -13.7% (active) | -14.5% (active) | -43.1% (active) | -0.309% (active) | -42.6% (active) | -56.5% (active) | -17.9% (active) | -26% (active) | -24.7% (active)
21 | O=C(O)CNC1=C(Cl)C(=O)c2ccccc2C1=O | 107% | 87.4% | 87.9% | 118% | 97% | 114% | 103% | 97.5% | 124% | 98.3%
22 | CCN(CC)CCOc1ccc(-c2c(-c3ccccc3)c(=O)oc3ccccc23)cc1 | 93.6% | 90.9% | 90.6% | 95.6% | 94.2% | 79.1% | 95.5% | 104% | 71.2% | 84.8%
23 | O=C1/C(=C/c2cccs2)SC(=S)N1CCCN1CCOCC1 | 92.5% | 97.9% | 96% | 105% | 89.1% | 99.4% | 97% | 113% | 98.7% | 92.7%
24 | COc1ccc(C/C(C)=C(/c2ccc(OCCN3CCCCC3)cc2)c2ccc(OC(=O)NCc3ccccc3)cc2)cc1 | -58% (active) | -62.3% (active) | -83.5% (active) | -78.6% (active) | -91.4% (active) | -93.7% (active) | -71.1% (active) | -89.2% (active) | -57.6% (active) | -75.7% (active)
